The list is not random: actives were taken first. Their share in the collection is about 4.1%.
Shn3 3UTR inh = inhibitors of Schnurri-3 3'UTR reporter in osteoblasts | Clone20 osteoblast Shn3 3'UTR firefly luciferase, 24 h | inhibition, % at 12.5 µM | 0.52% of 360,000 active | AID 588674;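 active means mean inhibition of at least 75% with every replicate also reaching 75%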
TWEAK Fn14 block = TWEAK-Fn14 signaling inhibition. TWEAK-stimulated Fn14 reporter cells, luciferase luminescence, 8 h. inhibition, % at 10 µM. 2% of 360,000 active. AID 1159606; in the data active means inhibition above about 50%
TRPM1 prom inh = MITF TRPM1 promoter inhibition in SK-MEL-5 cells | SK-MEL-5 TRPM1 promoter luciferase, 24 h | AID 488899 | inhibition, % at 12.5 µM | 0.83% of 330,000 active;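 active means mean inhibition across replicates of 60% or more, whatever share of single replicates reaches that level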
TROY signal inh = TROY signaling inhibition | Q293 LMP1-TROYcd NF-kB luciferase reporter, 4 h | inhibition, % at 10 µM | 0.98% of 360,000 active | AID 1347056;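 active means compounds whose plate-normalised and pattern-corrected inhibition of the luciferase reporter signal at the single screening dose is 50% or more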
EBV LMP1 NFkB = Epstein-Barr LMP1 NF-kappaB reporter inhibition; 0.69% of 350,000 active; AID 504558; inhibition, % at 12.5 µM; LMP1-induced NF-kappaB luciferase reporter cells, luminescence; in the data active means inhibition above about 41%
Peg3 promoter = reduces Peg3 promoter-driven luciferase expression in HeLa; HeLa PEG-Prom luciferase reporter, luminescence, overnight; inhibition, % at 20 µM; 1.7% of 360,000 active; AID 588405;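 active means inhibition of at least 50% at 20 µM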
Each line names hits and unclear results; the compound was inactive in the other large screens; ! = not confirmed by another sample.

N#Cc1ccc(C(=O)N2CCCCC2c2cc(C(=O)NCc3ccccc3)no2)cc1 (stereo not drawn)	none (no result: TRPM1 prom inh, EBV LMP1 NFkB)
CCN(C(=O)CSc1nc2ccccc2o1)c1c(N)n(Cc2ccccc2)c(=O)[nH]c1=O	none
CN(Cc1cc(=O)[nH]c2ccccc12)C(=O)c1ccccc1	none
O=C(C[C@H]1C/C=C\CC[C@H](Cc2ccc(F)cc2)C(=O)O[C@@H](c2ccccc2)CNC1=O)N[C@@H](CO)Cc1ccccc1	Peg3 promoter 66
O=S(=O)(NCCCCNS(=O)(=O)c1c(F)cccc1F)c1ccc2c(c1)OCCO2	none
CN1CCN(C2=C(Cl)C(=O)c3ccccc3C2=O)CC1	TRPM1 prom inh 100.4, Peg3 promoter 65.4
COc1cc(/C=N/NS(=O)(=O)c2ccc(C)cc2)ccc1OCc1cccc(C(=O)O)c1	TRPM1 prom inh 78, EBV LMP1 NFkB 73
O=C(O)c1ccc(/C=N/NC(=O)c2cc3c(ccc4ccccc43)o2)cc1	TROY signal inh 63
COc1ccc(CN(C)S(=O)(=O)c2ccc3c(c2)OCCO3)cc1	none
O=S(=O)(c1ccc(Cl)cc1)c1snnc1-c1ccccc1	TWEAK Fn14 block 88, TRPM1 prom inh 83, Peg3 promoter 93
COc1ccc(C)cc1NC(=O)CCNC(=O)Cn1ccc2ccccc2c1=O	none
CCN(c1ccccc1)S(=O)(=O)c1cc(C(=O)Nc2cccc(Cl)c2)ccc1F	TWEAK Fn14 block 68
OC1C(O)C(O)C(O)C(O)C1O (stereo not drawn)	EBV LMP1 NFkB 91!
Cc1csc2c(N3CCN(C(=O)Nc4ccc(Cl)c(Cl)c4)CC3)ncnc12	TROY signal inh 63 (no result: Shn3 3UTR inh)
COc1ccc(-c2noc(CCCCC(=O)N3CCN(c4cc(C)ccc4C)CC3)n2)cc1	Shn3 3UTR inh 92.0, TWEAK Fn14 block 64.1
O=C(Nc1ccccc1N1CCOCC1)c1cc(-c2ccco2)nc2ccccc12	Peg3 promoter 60
CCOC(=O)c1ccc(NCc2cccnc2)cc1	none
CCCC[C@@H](CNC)NC[C@H](NCCCCC1CCCCC1)C(C)C	TRPM1 prom inh 77.6, Peg3 promoter 103.6
C=CCNC(=S)Nc1ccc(C)c(S(=O)(=O)N2CCCCC2)c1	none
COCCn1c(SCCN2CCOCC2)nc2c1c(=O)[nH]c(=O)n2C	EBV LMP1 NFkB 76.5
C=CCOc1ccc(/C=C/C(=O)OCC(=O)N2CCC(c3ccccc3)=N2)cc1	none
CC[C@]1(c2ccccc2C)ON(c2ccccc2C(F)(F)F)C1=O	none
Cc1ccc(N2CCCCn3c2nc2c3c(=O)n(CC(=O)O)c(=O)n2C)cc1	EBV LMP1 NFkB 56
Oc1ccccc1C1OCC2(CO1)COC(c1ccccc1O)OC2 (stereo not drawn)	none
COc1ccc(C(=O)NCCCN2CCOCC2)cc1OC	none
Cc1ccnc(NC(=O)c2cc3ccccc3oc2=O)c1	TWEAK Fn14 block 60
CCCCCOc1ccc(C(=O)N(Cc2ccco2)C2CCS(=O)(=O)C2)cc1 (stereo not drawn)	none
CCCCN(C(=O)C1CC(=O)N(c2ccc(C)cc2)C1)c1c(N)n(CCC)c(=O)[nH]c1=O (stereo not drawn)	none
O=C(Cn1cncn1)N/N=C/c1ccc(Cl)cc1	none
CCN(CC(=O)N1CCOCC1)S(=O)(=O)c1cc(Cl)ccc1Cl	none
O=C1c2ccccc2NC(c2cccc(O)c2)N1O (stereo not drawn)	TROY signal inh 83
CC(=O)Nc1cccc(-c2ccnc3c2CC(C(=O)NCCc2ccccc2)O3)c1 (stereo not drawn)	none (no result: TRPM1 prom inh, EBV LMP1 NFkB)
COc1ccc(CCNc2nc(C)nc3c2oc2ccccc23)cc1OC	TROY signal inh 53.3
C=C(C(=O)c1ccccc1)C(c1ccccc1)C(C)C(=O)c1ccccc1 (stereo not drawn)	TWEAK Fn14 block 51
CC(C)C1C(=O)N(Cc2cn(CCC3OCCCO3)nn2)CCS(=O)(=O)N1Cc1ccc(-c2ccc(Cl)c(Cl)c2)cc1 (stereo not drawn)	Peg3 promoter 88 (no result: TRPM1 prom inh)
COC(=O)c1cc(F)c(-n2cncn2)c(F)c1	none
COc1cccc(NC(=O)c2cc3ccccc3o/c2=N\O)c1	TWEAK Fn14 block 78
COc1ccccc1N1CCN(S(=O)(=O)c2cn(C)nc2C)CC1	none
O=C1CC(N2CCN(c3ccccc3)CC2)C(=O)N1c1ccc2c(c1)OCCO2 (stereo not drawn)	TROY signal inh 51
CC(=O)Nc1ccccc1OCC(=O)c1cc(C)n(Cc2cccs2)c1C	TWEAK Fn14 block 64
Cc1ccc(S(=O)(=O)N(C)C)cc1NC(=O)c1cc(-c2ccncc2)nc2ccccc12	Peg3 promoter 51.6
COc1ccc(-n2c(=O)c(CCC(=O)N(C)Cc3ccccc3C)nc3ccccc32)cc1	none
COc1ccc(NC(=O)C23CC4CC(CC(Cl)(C4)C2)C3)cc1S(=O)(=O)N1CCOCC1	none
COC(=O)c1cc([N+](=O)[O-])c(-n2cncn2)c([N+](=O)[O-])c1	Peg3 promoter 94
CC(C)(C)c1cc(C(=O)NNC(=O)c2ccc(Cl)cc2)no1	none
c1ccc(-c2cc(-c3nc(-c4ccccn4)no3)c3ccccc3n2)cc1	none
COc1ccc(-c2nnn(CC(=O)Nc3ccc4c(c3)OCCO4)n2)cc1OC	Shn3 3UTR inh 85.4
COc1cccc(C(C(=O)NC2CCCCC2)N(C(=O)c2csnn2)C2CC2)c1 (stereo not drawn)	none
O=c1[nH]c(C2CCCN(S(=O)(=O)c3ccccc3)C2)nc2c1nnn2Cc1ccc2c(c1)OCCO2 (stereo not drawn)	none
Cc1ccc(CN2CC(C(=O)N3CCN(c4ccccc4O)CC3)CC2=O)cc1 (stereo not drawn)	none
Cc1ccnc(NC(=O)Cc2ccc(-c3ccccc3)cc2)c1	Peg3 promoter 98
COC(C/C=C\[C@@H](O)COCc1ccccc1)OC	none
O=C(Nc1cccc(NC(=O)c2ccc([N+](=O)[O-])o2)c1)c1ccco1	TRPM1 prom inh 64, Peg3 promoter 57
Cc1ccccc1C(=O)c1cccn1CC(=O)NCc1cccc(Cl)c1	none
COc1ccc(C)cc1NC(=O)CNC(=O)c1sc2ccccc2c1Cl	none
c1ccc(-[n+]2nc(Nc3cccc4ccccc34)sc2-c2c3ccccc3cc3ccccc23)cc1	none
O=C(CCC(=O)c1ccc(F)cc1)NCC1(N2CCCCC2)CCCCC1	none
O=C(CCl)N1CCN(S(=O)(=O)c2ccc3c(c2)CCC3)CC1	TRPM1 prom inh 66, Peg3 promoter 50
Cc1cc(C)n(C(C)CC(=O)Nc2ccc3c(c2)OCCO3)n1 (stereo not drawn)	TWEAK Fn14 block 61
COCCCn1c(C(=O)N2CCOCC2)cc2c(=O)n3cccc(C)c3nc21	none
CCN(CC)c1ccc(C2Nc3cccc4cccc(c34)N2)cc1	none
FC(F)(F)c1ccccc1-n1ccnc1	none
COc1ccc(NC(=O)Nc2cccc3c2O[C@H](CN(C)C(=O)NC(C)C)[C@@H](C)CN([C@H](C)CO)C3=O)cc1	none
O=C(CSc1nc2ccc(Cl)cc2[nH]1)NC1CCCc2ccccc21 (stereo not drawn)	TWEAK Fn14 block 63, TROY signal inh 52
O=C(NC1CCCC1)c1noc2c1CCCCC2	EBV LMP1 NFkB 42
O=C(Nc1ccc2c(c1)OCCO2)c1cnc2ccccn2c1=O	TWEAK Fn14 block 70
COc1ccc(CNc2nc3c(c(=O)n(Cc4ccc(F)cc4)c(=O)n3C)n2C)cc1	Peg3 promoter 50
